Measured values as given in PubChem BioAssay (NCI).
Compounds without any hit were thinned out: in the full panel of roughly 79,000, 15% have a hit. Calls of active or inactive are those of the source. No stated cut-off is given here; in the data, active means growth inhibition above about 70%; inactive means the rest.

Legend:
[1] = NCI Yeast Anticancer Drug Screen. Data for the wt1 strain (AID 149);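 further: 0% = growth of vehicle-treated wt1 cultures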; settings: S. cerevisiae wt1 strain (SPY 50644) growth inhibition, hits give high values
Outline: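 Measured: growth of wt1 yeast under compound versus vehicle treatment, reported as inhibition.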

[2] = NCI Yeast Anticancer Drug Screen. Data for the rad50EPP+ strain (AID 151);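 further: 0% = growth of vehicle-treated control cultures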; settings: S. cerevisiae rad50 mutant strain, hits give high values
Outline: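 Strain rad50EPP+; compound exposure; % growth inhibition vs vehicle.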

[3] = NCI Yeast Anticancer Drug Screen. Data for the mgt1 strain (AID 153); settings: S. cerevisiae mgt1 mutant growth inhibition, hits give high values
Outline: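 Read-out: yeast growth inhibition vs vehicle control. Strain mgt1, drawn from a panel altered in DNA damage repair or cell cycle control.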

[4] = NCI Yeast Anticancer Drug Screen. Data for the rad50 strain (AID 155);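 further: 0% = growth of vehicle-only cultures of the same strain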; settings: S. cerevisiae rad50 strain growth inhibition, hits give high values
Outline: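 Growth of the mutant yeast was measured after compound exposure and referenced to vehicle-treated cultures.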

[5] = NCI Yeast Anticancer Drug Screen. Data for the mec2-1 strain (AID 157); settings: S. cerevisiae mec2-1 strain, hits give high values
Outline: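 Cells of the genetically defined mec2-1 yeast strain are incubated with test compound. Inhibition of growth is calculated against vehicle-treated controls.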

[6] = NCI Yeast Anticancer Drug Screen. Data for the rad14 strain (AID 159);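 further: 0% = growth of vehicle-treated control cultures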; settings: S. cerevisiae rad14 strain growth inhibition, hits give high values
Outline: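 Here, inhibition of yeast growth was measured after compound exposure, using a strain with a genetic defect in DNA damage repair and vehicle-treated cultures as the reference.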

[7] = NCI Yeast Anticancer Drug Screen. Data for the sgs1 mgt1 strain (AID 161);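 further: 0% = growth of cultures given vehicle only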; settings: S. cerevisiae sgs1 mgt1 strain, hits give high values
Outline: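 Read-out: growth inhibition vs vehicle controls. Cells: mutant yeast strain deficient in DNA damage repair.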

[8] = NCI Yeast Anticancer Drug Screen. Data for the CLN2oe strain (AID 163);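 further: 0% = growth of vehicle-only control cultures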; settings: S. cerevisiae CLN2oe strain, hits give high values
Outline: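 Strain altered in cell-cycle control, incubated with compound; growth compared to solvent-treated controls.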

[9] = NCI Yeast Anticancer Drug Screen. Data for the cln2 rad14 strain (AID 165);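 further: 0% = growth equal to vehicle treated cultures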; settings: S. cerevisiae cln2 rad14 strain, hits give high values
Outline: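 The screen exposed genetically defined yeast (cln2 rad14) to test compounds and scored growth inhibition relative to vehicle-treated controls.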

[10] = NCI Yeast Anticancer Drug Screen. Data for the bub3 strain (AID 167); settings: S. cerevisiae bub3 mutant strain, hits give high values
Outline: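 Whole-cell yeast assay. The mutant strain was incubated with compounds, and growth inhibition was determined by comparison with vehicle-treated cells.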

[11] = NCI Yeast Anticancer Drug Screen. Data for the wt2 strain (AID 169);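 further: 0% = growth of vehicle-treated yeast cultures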; settings: S. cerevisiae wt2 strain growth inhibition, hits give high values
Outline: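 Steps: yeast strain treated with compound; growth recorded; inhibition calculated relative to cultures given vehicle alone.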

[12] = NCI Yeast Anticancer Drug Screen. Data for the mlh1 strain (AID 171);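 further: 0% = growth of vehicle-treated control cultures of the same strain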; settings: S. cerevisiae mlh1 strain growth inhibition, hits give high values
Outline: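 Yeast screen: mutant strain plus compound, growth scored against vehicle control wells.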

[13] = NCI Yeast Anticancer Drug Screen. Data for the sgs1 strain (AID 173);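 further: 0% = growth of vehicle-only control cultures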; settings: S. cerevisiae sgs1 mutant, hits give high values
Outline: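 Inhibition of yeast growth served as the measure. The mutant strain was treated with each compound, and growth was normalised to cultures receiving vehicle alone.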

[14] = NCI Yeast Anticancer Drug Screen. Data for the mlh1 rad18 strain (AID 175); settings: S. cerevisiae mlh1 rad18 strain growth inhibition, hits give high values
Outline: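 Compound-treated yeast growth, normalised to vehicle controls. Strain bears defined DNA repair mutations.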

[15] = NCI Yeast Anticancer Drug Screen. Data for the rad18 strain (AID 177); settings: S. cerevisiae rad18 mutant growth inhibition, hits give high values
Outline: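 Inhibition values reflect reduced yeast growth compared with vehicle-treated controls, using a strain engineered with a DNA damage repair defect.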

[16] = at 5.0 µM (retest, dose inferred, filed as 0.5)
[17] = at 50.0 µM (retest, dose inferred, filed as 5.0)

Measured: growth inhibition

Oc1c2c(c(O)c3ccccc13)C1(N=N2)c2ccccc2Oc2ccccc21
active: [1]; at 11.0 µM 98% | [1]; at 33.0 µM 98% | [1]; at 100.0 µM 96% | [2]; at 11.0 µM 93% | [2]; at 33.0 µM 95% | [2]; at 100.0 µM 85% | [3]; at 11.0 µM 98% | [3]; at 33.0 µM 97% | [3]; at 100.0 µM 94% | [4]; at 3.7 µM 82% | [4]; at 11.0 µM 98% | [4]; at 33.0 µM 94% | [4]; [17] 98% | [4]; at 50.0 µM 98.5% | [4]; at 100.0 µM 90% | [5]; at 11.0 µM 98% | [5]; at 33.0 µM 97% | [5]; [17] 98% | [5]; at 50.0 µM 98.7% | [5]; at 100.0 µM 94% | [6]; at 11.0 µM 98% | [6]; at 33.0 µM 96% | [6]; at 100.0 µM 92% | [7]; [17] 98% | [7]; at 50.0 µM 98.6% | [8]; at 11.0 µM 98% | [8]; at 33.0 µM 95% | [8]; at 100.0 µM 88% | [9]; [17] 97% | [9]; at 50.0 µM 92.2% | [10]; at 11.0 µM 98% | [10]; at 33.0 µM 96% | [10]; [17] 97% | [10]; at 50.0 µM 99% | [10]; at 100.0 µM 93% | [11]; at 11.0 µM 98% | [11]; at 33.0 µM 97% | [11]; at 100.0 µM 94% | [12]; at 11.0 µM 98% | [12]; at 33.0 µM 97% | [12]; at 100.0 µM 94% | [13]; at 3.7 µM 81% | [13]; at 11.0 µM 98% | [13]; at 33.0 µM 98% | [13]; at 100.0 µM 95% | [14]; [17] 98% | [14]; at 50.0 µM 98%
inactive: [1]; at 1.2 µM 2% | [1]; at 3.7 µM 34% | [2]; at 1.2 µM 8% | [2]; at 3.7 µM 54% | [3]; at 1.2 µM 10% | [3]; at 3.7 µM 47% | [4]; at 1.2 µM 17% | [4]; [16] 46% | [5]; at 1.2 µM 10% | [5]; at 3.7 µM 44% | [5]; [16] 31% | [6]; at 1.2 µM 17% | [6]; at 3.7 µM 44% | [7]; [16] 57% | [8]; at 1.2 µM 15% | [8]; at 3.7 µM 39% | [9]; [16] 19% | [10]; at 1.2 µM 8% | [10]; at 3.7 µM 62% | [10]; [16] 21% | [11]; at 1.2 µM 4% | [11]; at 3.7 µM 49% | [12]; at 1.2 µM 13% | [12]; at 3.7 µM 43% | [13]; at 1.2 µM 14% | [14]; [16] 42%

C/C(=N\OCC(O)CNCCSCc1ccccc1)c1ccccc1Cl (stereo unspecified)
active: [3]; at 33.0 µM 85% | [3]; at 100.0 µM 100% | [4]; at 33.0 µM 77% | [4]; at 50.0 µM 80.9% | [4]; at 100.0 µM 95% | [5]; at 50.0 µM 82.7% | [5]; at 100.0 µM 88% | [6]; at 11.0 µM 85% | [6]; at 33.0 µM 99% | [6]; at 100.0 µM 99% | [7]; at 50.0 µM 87.5% | [8]; at 100.0 µM 75% | [10]; at 33.0 µM 81% | [10]; [17] 73% | [10]; at 50.0 µM 86% | [10]; at 100.0 µM 97% | [11]; at 100.0 µM 81% | [12]; at 33.0 µM 71% | [12]; at 100.0 µM 99% | [13]; at 100.0 µM 97% | [14]; at 50.0 µM 95.3% | [15]; at 33.0 µM 80% | [15]; at 100.0 µM 97%
inactive: [1]; at 1.2 µM -3% | [1]; at 3.7 µM 0% | [1]; at 11.0 µM 6% | [1]; at 33.0 µM 19% | [1]; at 100.0 µM 40% | [2]; at 1.2 µM -1% | [2]; at 3.7 µM 0% | [2]; at 11.0 µM 2% | [2]; at 33.0 µM 6% | [2]; at 100.0 µM 12% | [3]; at 1.2 µM 4% | [3]; at 3.7 µM 9% | [3]; at 11.0 µM 34% | [4]; at 1.2 µM 12% | [4]; at 3.7 µM -12% | [4]; [16] 40% | [4]; at 11.0 µM 64% | [4]; [17] 69% | [5]; at 1.2 µM 3% | [5]; at 3.7 µM 4% | [5]; [16] 2% | [5]; at 11.0 µM 28% | [5]; at 33.0 µM 50% | [5]; [17] 48% | [6]; at 1.2 µM 30% | [6]; at 3.7 µM 46% | [7]; [16] 30% | [7]; [17] 58% | [8]; at 1.2 µM -3% | [8]; at 3.7 µM 12% | [8]; at 11.0 µM 30% | [8]; at 33.0 µM 47% | [9]; [16] 14% | [9]; [17] 61% | [9]; at 50.0 µM 66.8% | [10]; at 1.2 µM 6% | [10]; at 3.7 µM 25% | [10]; [16] 29% | [10]; at 11.0 µM 54% | [11]; at 1.2 µM -1% | [11]; at 3.7 µM 8% | [11]; at 11.0 µM 11% | [11]; at 33.0 µM 30% | [12]; at 1.2 µM 3% | [12]; at 3.7 µM 4% | [12]; at 11.0 µM 24% | [13]; at 1.2 µM 8% | [13]; at 3.7 µM 17% | [13]; at 11.0 µM 41% | [13]; at 33.0 µM 69% | [14]; [16] 21% | [14]; [17] 41% | [15]; at 1.2 µM 12% | [15]; at 3.7 µM 32% | [15]; at 11.0 µM 55%
